“And” between values parts separate entries of the source, which are not always exact repeats. Equal entries are not always repeated. Results filed as inconclusive are left out. A structure can be active in one record and inactive in another. The source made the active and inactive calls. Unless noted, calls follow the shape of the dose curve; as a rule, active = well fitted curve in the direction sought with a large enough effect in the repeat runs; inconclusive = weak or mixed curves; inactive = no such curve, though single readings can be large; an effect the other way counts as inactive or inconclusive.

In experiment [1] the target is Progesterone receptor (Homo sapiens) (UniProt P06401). Description: qHTS assay to identify small molecule antagonists of the progesterone receptor (PR) signaling pathway (AID 1346795; active = well fitted inhibition curve with a large enough effect in the signal ratio in the repeat runs, not every such curve was filed as active; the % refers to the signal ratio). Put shortly:
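Antagonist mode with agonist R5020 at 1 nM final and 16 hr incubation at 37C. Reporter was beta-lactamase driven by UAS in HEK293T (PR-UAS-bla), 2% charcoal-stripped serum; signal from LiveBLAzer FRET substrate, 2 hr at room temperature.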

Experiment [2] is described as follows: qHTS assay to identify small molecule antagonists of the progesterone receptor (PR) signaling pathway - cell viability counter screen (AID 1346798). Also: series mostly up to about 92 µM; nearly all actives have a fitted effect of over 50% in size. Put shortly: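 Cytotoxicity read as CellTiter-Glo luminescence (30 min, room temperature) in the same wells as the beta-lactamase readout. HEK293T PR-UAS-bla cells in charcoal-stripped 2% FBS received compound and R5020, then 16 h at 37C, 5% CO2.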
For orientation: Quantitative high-throughput screening tests each substance at several concentrations.

Experiment [3] is described as follows: qHTS assay to identify small molecule agonists of the progesterone receptor (PR) signaling pathway - cell viability counter screen (AID 1346799; calls by dose curve; also: nearly all actives have a fitted effect of over 45% in size). The gist of the method:
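Cytotoxicity measured by CellTiter-Glo luminescence (30 min, RT) in the same wells as the PR beta-lactamase agonist read. Those HEK293T cells had 16 h compound treatment at 37 C in 2% charcoal-stripped FBS medium.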

Experiment [4] can be described thus: qHTS assay to identify small molecule antagonists of the TGF-beta/Smad signaling pathway - cell viability counter screen (AID 1346824). Also: nearly all actives have a fitted effect of over 50% in size. Put shortly: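 SBE-bla HEK 293T cells were plated overnight at 37 C, then given compounds in DMSO plus TGF-beta1 (added as 0.25 ng/mL solution) for 5 hr. After the bla read, CellTiter-Glo was added to the same wells and luminescence read after 30 min at room temperature.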

Experiment [5] in a line: qHTS assay to identify small molecule agonists of the TGF-beta/Smad signaling pathway - cell viability counter screen (AID 1346829). Also: top concentration of the series differs between compounds; nearly all actives have a fitted effect of over 45% in size. Put shortly:
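After overnight seating at 37 C and 5% CO2, reporter cells got compounds for 5 hr and FRET substrate for 2 hr; cell viability then came from CellTiter-Glo luminescence.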

Experiment [6] is described as follows: qHTS assay to identify small molecule agonists of the TGF-beta/Smad signaling pathway (AID 1346859; active = well fitted activation curve with a large enough effect in the signal ratio in the repeat runs, not every such curve was filed as active; the % refers to the signal ratio; also: series mostly up to about 77 µM). The gist of the method:
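Fluorescence (ex 405 nm; em 460 and 530 nm) was read 2 h after LiveBLAzer FRET substrate at RT. The preceding compound treatment of overnight-plated SBE-bla HEK293T cells lasted 5 h at 37 C.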

For experiment [7], the target named is Thyrotropin-releasing hormone receptor (Homo sapiens) (UniProt P34981). The experiment in a line: qHTS assay to identify small molecule antagonists of the thyrotropin-releasing hormone receptor (TRHR) signaling pathway (AID 1346877; active = well fitted inhibition curve with a large enough effect in the repeat runs, not every such curve was filed as active; also: series mostly up to about 51 µM). The gist of the method: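 Calcium signal in dye-loaded TRHR/HEK293 cells; compounds added 5 min before TRH (1 nM final); fluorescence monitored 3 min at 1 s steps.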
Sequence of Thyrotropin-releasing hormone receptor (Homo sapiens) (P34981 whole entry, looked up): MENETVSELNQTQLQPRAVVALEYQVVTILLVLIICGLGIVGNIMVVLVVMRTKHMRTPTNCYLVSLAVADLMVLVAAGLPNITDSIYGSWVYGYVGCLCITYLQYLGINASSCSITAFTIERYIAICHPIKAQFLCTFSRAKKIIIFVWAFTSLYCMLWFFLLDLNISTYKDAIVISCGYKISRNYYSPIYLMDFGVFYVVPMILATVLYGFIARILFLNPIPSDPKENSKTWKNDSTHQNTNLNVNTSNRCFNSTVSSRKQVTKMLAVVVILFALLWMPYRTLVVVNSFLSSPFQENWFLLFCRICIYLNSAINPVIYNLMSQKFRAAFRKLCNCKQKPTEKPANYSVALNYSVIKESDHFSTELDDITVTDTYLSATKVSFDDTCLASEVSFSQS

Experiment [8] has the same target. The experiment in a line: qHTS assay to identify small molecule agonists of the thyrotropin-releasing hormone receptor (TRHR) signaling pathway (AID 1346891; calls by dose curve; also: series mostly up to about 58 µM). The gist of the method: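 Agonist-mode intracellular calcium readout: kinetic fluorescence over 3 min at 1 s intervals after compound addition to TRHR-HEK293 cells (18 h seeded, 2 h dye-loaded at 37 C). Fifteen concentrations, triplicates.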

Experiment [9] is described as follows: Human pregnane X receptor (PXR) small molecule agonists, qHTS cell viability counter screen (AID 1346977). Also: nearly all actives have a fitted effect of over 50% in size. Also: potency is read from the fitted curve at half-maximal effect. Put shortly:
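Same-well viability read: CellTiter-Fluor added after 23 hr compound exposure, fluorescence measured 1 hr later. Cells were PXR-Luc HepG2 seeded at 2,000/well in 5% charcoal-stripped FBS medium, rested 5 hr before dosing at 37 C.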

A short description of experiment [10]: Caspase-3/7 induction in HepG2 cells by small molecules, qHTS assay (AID 1346978). Also: nearly all actives have a fitted effect of over 15% in size. The gist of the method: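 Wild-type HepG2 cells (2,000/well) were settled 5 h at 37 C, 5% CO2, then exposed to compounds in DMSO for 17 h. Caspase-3/7 activity was read by luminescence 30 min after adding Caspase-Glo 3/7 reagent at room temperature.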
A short description of experiment [11]: Caspase-3/7 induction in CHO-K1 cells by small molecules, qHTS assay (AID 1346980). Also: nearly all actives have a fitted effect of over 15% in size. Put shortly:
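Wild-type cells were seeded at 1,500 per well and settled 5 hr at 37 C, 5% CO2, then exposed to DMSO-dissolved compounds for 17 hr. Caspase-Glo 3/7 reagent was added, and luminescence was read after 30min at room temperature.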

Experiment [12] is described as follows: Caspase-3/7 induction in HepG2 cells by small molecules, qHTS cell viability counter screen (AID 1346981). Also: nearly all actives have a fitted effect of over 30% in size. Also: potency is read from the fitted curve at half-maximal effect. Put shortly: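 After a 5-hr attachment period at 37 C and 5% CO2, wild-type HepG2 cells received compounds in DMSO. Sixteen hours later CellTiter-Fluor was dispensed and the fluorescent signal quantified after a further hour.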
Experiment [13] has as its target Nuclear receptor subfamily 1 group I member 2 (Homo sapiens) (UniProt O75469). The experiment in a line: Human pregnane X receptor (PXR) small molecule agonists, qHTS assay (AID 1346982). Also: nearly all actives have a fitted effect of over 35% in size. The gist of the method: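 Tox21 qHTS; PXR-Luc HepG2; compounds pinned from DMSO; 24 hr, 37 C; ONE-Glo luciferase detection, 30 min room temperature.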
Experiment [14] concerns the target Cytochrome P450 2D6 (Homo sapiens) (UniProt P10635). Description: Cytochrome P450 Family 2 Subfamily D Member 6 (CYP2D6) small molecule antagonists: luciferase reporter qHTS assay (AID 1671196). Also: nearly all actives have a fitted effect of over 50% in size. Also: potency is read from the fitted curve at half-maximal effect. The gist of the method:
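Room-temperature luminescent CYP2D6 activity assay: compound preincubated 10 min with enzyme–substrate mix, NADPH-initiated reaction 1 h, detection reagent 20 min before reading.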

The target of experiment [15] is Cytochrome P450 2C9 (Homo sapiens) (UniProt P11712). The experiment in a line: Cytochrome P450 Family 2 Subfamily C Member 9 (CYP2C9) small molecule antagonists: luciferase reporter qHTS assay (AID 1671198). Also: nearly all actives have a fitted effect of over 50% in size. Also: potency is read from the fitted curve at half-maximal effect. The gist of the method: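 CYP2C9 activity was measured with a P450-Glo proluciferin substrate. Enzyme–substrate mix was held with compound for 10 min at room temperature, then NADPH regeneration solution was added for 1 h at 37C. Luciferin product was read as luminescence.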
Sequence of Cytochrome P450 2C9 (Homo sapiens) (P11712 whole entry, looked up): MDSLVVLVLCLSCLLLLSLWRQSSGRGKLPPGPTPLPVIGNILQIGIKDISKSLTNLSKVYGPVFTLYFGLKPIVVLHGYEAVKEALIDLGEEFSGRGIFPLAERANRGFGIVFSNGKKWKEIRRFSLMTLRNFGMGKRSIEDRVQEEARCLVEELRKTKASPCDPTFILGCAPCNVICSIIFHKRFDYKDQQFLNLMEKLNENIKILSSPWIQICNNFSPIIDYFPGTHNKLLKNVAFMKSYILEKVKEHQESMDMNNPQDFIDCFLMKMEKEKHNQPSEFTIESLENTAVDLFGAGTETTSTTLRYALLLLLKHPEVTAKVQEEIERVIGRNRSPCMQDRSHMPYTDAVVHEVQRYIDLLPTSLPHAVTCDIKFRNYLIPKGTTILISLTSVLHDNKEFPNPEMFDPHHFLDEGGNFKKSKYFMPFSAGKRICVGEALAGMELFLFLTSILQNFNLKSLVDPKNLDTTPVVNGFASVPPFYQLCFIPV
(In general: A reporter such as luciferase makes a cellular process visible.)

Experiment [16] in a line: Caspase-3/7 induction in CHO-K1 cells by small molecules, qHTS cell viability counter screen (AID 1346979). Also: nearly all actives have a fitted effect of over 35% in size. Put shortly: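 Cytotoxicity counter screen: CellTiter-Fluor added to compound-treated wild-type CHO-K1 cells at 16 h (37C, 5% CO2), fluorescence measured 1 h later; same wells as caspase-3/7 measurement.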
Experiment [17] deals with Cytochrome P450 2C19 (Homo sapiens) (UniProt P33261). The experiment in a line: Cytochrome P450 Family 2 Subfamily C Member 19 (CYP2C19) small molecule antagonists: luciferase reporter qHTS assay (AID 1671197). Also: nearly all actives have a fitted effect of over 65% in size. Also: potency is read from the fitted curve at half-maximal effect. The gist of the method:
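Inhibition of CYP2C19 was scored from loss of luminescence in a P450-Glo proluciferin substrate assay, NADPH-started and run 1 h at 37C, with ketoconazole as positive control.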

In experiment [18] the target is Nuclear receptor subfamily 1 group I member 2 (Rattus norvegicus) (UniProt Q9R1A7). The experiment in a line: Rat pregnane X receptor (rPXR) activation by small molecules, qHTS assay (AID 1346983). Also: nearly all actives have a fitted effect of over 20% in size. The note with it: rPXR luciferase reporter cells, One-Glo luminescence, 24 h; stronger effect = higher value. The gist of the method:
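Cell-based rPXR luciferase reporter assay, 2,000 cells per well, rested 5hr at 37 C before compound addition in DMSO, then 24 hr at 37 C. One-Glo reagent was added and luminescence read after 30 min at room temperature.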

Experiment [19] addresses Nuclear receptor subfamily 1 group I member 2 (Homo sapiens) (UniProt O75469). Description: CYP3A4 induction through human pregnane X receptor (PXR) by small molecules, qHTS assay (AID 1346984). Also: nearly all actives have a fitted effect of over 40% in size. The gist of the method:
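Cells (DPX-2; HepG2 with PXR element plus CYP3A4-promoter luciferase) settled 5hr, then were treated 24hr at 37C. A 3hr, 3uM-final Luciferin-IPA step preceded luminescence measurement with One-Glo.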

Experiment [20] has the same target. The experiment in a line: Human pregnane X receptor (PXR) activation by small molecules, qHTS assay (AID 1346985). Also: nearly all actives have a fitted effect of over 40% in size. The gist of the method: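 DPX-2 cells (HepG2 co-transfected with a PXR response element and a CYP3A4-promoter luciferase construct) were seeded at 2,000 per well, rested 5 hr at 37C, then exposed to DMSO-dissolved compounds for 24 hr. Activation was read as luciferase luminescence.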
% is scaled to controls: 0 for no effect and ±100 for the full control effect.

Sequence of Cytochrome P450 2D6 (Homo sapiens) (P10635 whole entry, looked up): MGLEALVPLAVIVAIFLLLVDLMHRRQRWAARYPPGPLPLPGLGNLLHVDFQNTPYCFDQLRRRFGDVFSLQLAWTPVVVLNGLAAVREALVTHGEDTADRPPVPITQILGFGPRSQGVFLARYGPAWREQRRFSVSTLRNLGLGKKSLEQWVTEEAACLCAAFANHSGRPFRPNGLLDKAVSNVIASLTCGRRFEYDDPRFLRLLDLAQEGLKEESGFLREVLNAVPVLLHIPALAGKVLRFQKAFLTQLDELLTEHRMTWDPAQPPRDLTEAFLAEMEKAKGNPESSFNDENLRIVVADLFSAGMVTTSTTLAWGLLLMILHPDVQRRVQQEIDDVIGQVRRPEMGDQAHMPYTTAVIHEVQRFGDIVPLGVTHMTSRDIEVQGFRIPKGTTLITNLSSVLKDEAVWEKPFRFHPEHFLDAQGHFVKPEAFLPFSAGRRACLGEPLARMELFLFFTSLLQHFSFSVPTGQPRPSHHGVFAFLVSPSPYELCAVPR
Sequence of Cytochrome P450 2C19 (Homo sapiens) (P33261 whole entry, looked up): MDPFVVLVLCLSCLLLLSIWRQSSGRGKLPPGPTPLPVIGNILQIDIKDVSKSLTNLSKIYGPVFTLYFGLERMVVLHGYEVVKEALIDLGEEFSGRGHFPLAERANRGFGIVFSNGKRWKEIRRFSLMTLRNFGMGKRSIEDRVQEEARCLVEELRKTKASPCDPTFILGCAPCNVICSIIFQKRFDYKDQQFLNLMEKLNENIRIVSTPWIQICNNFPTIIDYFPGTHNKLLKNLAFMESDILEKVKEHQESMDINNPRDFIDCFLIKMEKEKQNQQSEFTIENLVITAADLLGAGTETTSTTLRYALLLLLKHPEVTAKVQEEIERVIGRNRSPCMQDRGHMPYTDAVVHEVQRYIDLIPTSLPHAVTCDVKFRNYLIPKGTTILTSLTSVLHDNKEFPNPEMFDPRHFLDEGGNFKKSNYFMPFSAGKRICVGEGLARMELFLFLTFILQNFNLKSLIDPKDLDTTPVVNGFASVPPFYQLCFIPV
Sequence of Nuclear receptor subfamily 1 group I member 2 (Homo sapiens) (O75469 whole entry, looked up): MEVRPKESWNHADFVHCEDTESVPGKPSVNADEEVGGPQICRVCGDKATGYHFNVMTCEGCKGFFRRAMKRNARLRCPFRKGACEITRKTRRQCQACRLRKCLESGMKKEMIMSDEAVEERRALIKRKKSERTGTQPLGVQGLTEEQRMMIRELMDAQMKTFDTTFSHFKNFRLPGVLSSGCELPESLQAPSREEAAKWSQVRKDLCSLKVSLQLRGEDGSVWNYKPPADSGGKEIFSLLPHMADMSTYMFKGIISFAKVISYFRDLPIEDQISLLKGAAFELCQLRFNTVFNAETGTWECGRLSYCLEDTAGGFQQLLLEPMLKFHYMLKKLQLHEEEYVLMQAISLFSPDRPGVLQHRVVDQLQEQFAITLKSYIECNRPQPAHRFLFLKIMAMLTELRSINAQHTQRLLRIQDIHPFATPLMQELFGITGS
Sequence of Progesterone receptor (Homo sapiens) (P06401 whole entry, looked up): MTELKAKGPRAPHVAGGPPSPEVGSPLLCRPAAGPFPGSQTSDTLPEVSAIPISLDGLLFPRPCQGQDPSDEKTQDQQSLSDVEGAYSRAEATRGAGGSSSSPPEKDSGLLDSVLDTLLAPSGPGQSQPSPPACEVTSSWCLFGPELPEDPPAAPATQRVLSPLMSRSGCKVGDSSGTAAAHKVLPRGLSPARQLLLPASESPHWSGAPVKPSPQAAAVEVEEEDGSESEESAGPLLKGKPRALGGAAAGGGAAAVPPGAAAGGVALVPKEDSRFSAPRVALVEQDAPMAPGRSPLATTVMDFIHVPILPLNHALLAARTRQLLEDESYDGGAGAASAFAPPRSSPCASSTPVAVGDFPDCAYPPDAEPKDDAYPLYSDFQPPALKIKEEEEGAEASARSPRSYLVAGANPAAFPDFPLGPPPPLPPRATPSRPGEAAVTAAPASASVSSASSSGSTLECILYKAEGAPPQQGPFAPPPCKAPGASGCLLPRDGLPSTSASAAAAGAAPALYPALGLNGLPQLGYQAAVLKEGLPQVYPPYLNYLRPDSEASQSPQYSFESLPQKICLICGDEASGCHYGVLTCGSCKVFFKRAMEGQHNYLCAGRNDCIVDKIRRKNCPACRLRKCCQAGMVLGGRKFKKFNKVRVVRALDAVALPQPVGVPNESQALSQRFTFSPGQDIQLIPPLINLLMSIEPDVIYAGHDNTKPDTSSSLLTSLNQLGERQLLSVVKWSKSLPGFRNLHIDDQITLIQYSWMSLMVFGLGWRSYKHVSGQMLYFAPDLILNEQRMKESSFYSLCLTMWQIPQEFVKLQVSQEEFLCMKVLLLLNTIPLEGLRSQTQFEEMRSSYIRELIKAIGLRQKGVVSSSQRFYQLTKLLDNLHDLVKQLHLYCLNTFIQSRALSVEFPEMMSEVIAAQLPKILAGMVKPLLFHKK
Sequence of Nuclear receptor subfamily 1 group I member 2 (Rattus norvegicus) (Q9R1A7 whole entry, looked up): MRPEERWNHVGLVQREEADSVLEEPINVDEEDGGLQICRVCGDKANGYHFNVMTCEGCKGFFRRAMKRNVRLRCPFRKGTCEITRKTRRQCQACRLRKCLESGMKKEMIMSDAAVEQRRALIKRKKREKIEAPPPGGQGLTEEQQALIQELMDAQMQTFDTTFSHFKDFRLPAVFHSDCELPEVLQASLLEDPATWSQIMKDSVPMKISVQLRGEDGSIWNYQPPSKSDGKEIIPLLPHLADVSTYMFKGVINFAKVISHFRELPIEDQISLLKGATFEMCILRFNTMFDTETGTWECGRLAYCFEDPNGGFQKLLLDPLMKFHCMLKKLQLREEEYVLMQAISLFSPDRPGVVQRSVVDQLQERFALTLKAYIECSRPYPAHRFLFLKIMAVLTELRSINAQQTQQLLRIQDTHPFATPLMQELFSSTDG

`CNC1(C)C2CCC(C2)C1(C)C` (stereo unspecified): the Potency result in experiment [1], in experiment [2], in experiment [3], in experiment [4], in experiment [5] and in experiment [7] was “inactive” throughout. For the same compound, the Potency entry in experiment [8], in [9], in [10], in [11], in experiment [12] and in experiment [13] was “inactive” in each case. Further, the Potency result in experiment [14] and in [15] was “inactive” throughout. For the same compound, in [6], the call was inactive.
Take `C=CS(=O)(=O)O`: the Potency entry in experiment [1], in experiment [2], in experiment [3], in experiment [4], in [5] and in experiment [7] was “inactive” throughout. Besides, the Potency result in [8], in experiment [9], in experiment [10], in experiment [16], in experiment [11] and in experiment [12] was “inactive” throughout. Also, the Potency entry in experiment [13], in experiment [17] and in experiment [15] was “inactive” in each case. The call in [6] was inactive.
Consider `O=C(O[C@@H]1Cc2c(O)cc(O)cc2O[C@@H]1c1cc(O)c(O)c(O)c1)c1cc(O)c(O)c(O)c1`, for which the Potency entry in experiment [1], in experiment [2], in experiment [3], in experiment [4], in experiment [5] and in [7] was “inactive” throughout. Also, the Potency entry in experiment [8], in experiment [10], in experiment [11] and in experiment [13] was “inactive” in each case. Moreover, the result in experiment [6] was inactive. The Potency is 35.5 µM (active) in experiment [9]; 54.6 µM (active) and 29.5 µM (active) in experiment [12]; 50.4 µM (active) and inactive in experiment [17]; 40 µM (active) and 27.2 µM (active) in [15].
For the compound `CC(=O)OCCOCCOCCOC(C)=O`, the Potency result in [1], in experiment [2], in experiment [3], in [4], in [5] and in [7] was “inactive” each time. For the same compound, the Potency entry in experiment [8], in experiment [9], in [10], in [16], in [11] and in [12] was “inactive” each time. For the same compound, the Potency entry in experiment [14] and in experiment [15] was “inactive” in each case. For the same compound, the compound was classed as inactive in experiment [6]. In addition, the Potency in experiment [17] is 78.7 µM (active) and inactive.
Regarding `CC(C)(C)NCC(O)c1cc(O)cc(O)c1` (stereo unspecified), the Potency result in experiment [1], in experiment [2], in experiment [3], in experiment [4], in experiment [5] and in experiment [7] was “inactive” throughout. Further, the Potency entry in experiment [8], in experiment [9], in experiment [10], in [16], in [11] and in [12] was “inactive” in each case. The Potency result in [13], in experiment [19], in experiment [20] and in experiment [17] was “inactive” each time. For the same compound, the result in [6] was inactive. In experiment [18], the max activation was 3.93% (inactive). Also, the Potency in experiment [14] was 38.9 µM (active).
Regarding `CC1=C(C=O)C(C)(C)CC=C1`, the Potency result in experiment [1], in experiment [2], in [3], in [4], in experiment [5] and in [7] was “inactive” throughout. Moreover, the Potency result in [8], in experiment [9], in [10], in experiment [16], in [11] and in [12] was “inactive” each time. For the same compound, the Potency result in experiment [14] and in experiment [15] was “inactive” in each case. The call in experiment [6] was inactive.

For the origin of these results see PubChem BioAssay (Tox21).
